Source: the supplement of paper PMC11732987, “Enantioselective OTUD7B fragment discovery through chemoproteomics screening and high-throughput optimisation” (Communications Chemistry, 2025)

What was measured:
Assay in all cases: log2 ratio of Biotin-Ahx-Ub-VS probe labelling (fragment/DMSO); higher = less target engagement (more negative = stronger competition), active = hit call of the paper (q ≤ 0.05, log2 ratio ≤ -1)
Conditions in all cases: compound concentration: 200 uM; treatment time: 3 h
[1] = molecular target: USP34 (UniProt Q70CQ2)
Chain of USP34 (Q70CQ2 whole entry, the tested form may be a part): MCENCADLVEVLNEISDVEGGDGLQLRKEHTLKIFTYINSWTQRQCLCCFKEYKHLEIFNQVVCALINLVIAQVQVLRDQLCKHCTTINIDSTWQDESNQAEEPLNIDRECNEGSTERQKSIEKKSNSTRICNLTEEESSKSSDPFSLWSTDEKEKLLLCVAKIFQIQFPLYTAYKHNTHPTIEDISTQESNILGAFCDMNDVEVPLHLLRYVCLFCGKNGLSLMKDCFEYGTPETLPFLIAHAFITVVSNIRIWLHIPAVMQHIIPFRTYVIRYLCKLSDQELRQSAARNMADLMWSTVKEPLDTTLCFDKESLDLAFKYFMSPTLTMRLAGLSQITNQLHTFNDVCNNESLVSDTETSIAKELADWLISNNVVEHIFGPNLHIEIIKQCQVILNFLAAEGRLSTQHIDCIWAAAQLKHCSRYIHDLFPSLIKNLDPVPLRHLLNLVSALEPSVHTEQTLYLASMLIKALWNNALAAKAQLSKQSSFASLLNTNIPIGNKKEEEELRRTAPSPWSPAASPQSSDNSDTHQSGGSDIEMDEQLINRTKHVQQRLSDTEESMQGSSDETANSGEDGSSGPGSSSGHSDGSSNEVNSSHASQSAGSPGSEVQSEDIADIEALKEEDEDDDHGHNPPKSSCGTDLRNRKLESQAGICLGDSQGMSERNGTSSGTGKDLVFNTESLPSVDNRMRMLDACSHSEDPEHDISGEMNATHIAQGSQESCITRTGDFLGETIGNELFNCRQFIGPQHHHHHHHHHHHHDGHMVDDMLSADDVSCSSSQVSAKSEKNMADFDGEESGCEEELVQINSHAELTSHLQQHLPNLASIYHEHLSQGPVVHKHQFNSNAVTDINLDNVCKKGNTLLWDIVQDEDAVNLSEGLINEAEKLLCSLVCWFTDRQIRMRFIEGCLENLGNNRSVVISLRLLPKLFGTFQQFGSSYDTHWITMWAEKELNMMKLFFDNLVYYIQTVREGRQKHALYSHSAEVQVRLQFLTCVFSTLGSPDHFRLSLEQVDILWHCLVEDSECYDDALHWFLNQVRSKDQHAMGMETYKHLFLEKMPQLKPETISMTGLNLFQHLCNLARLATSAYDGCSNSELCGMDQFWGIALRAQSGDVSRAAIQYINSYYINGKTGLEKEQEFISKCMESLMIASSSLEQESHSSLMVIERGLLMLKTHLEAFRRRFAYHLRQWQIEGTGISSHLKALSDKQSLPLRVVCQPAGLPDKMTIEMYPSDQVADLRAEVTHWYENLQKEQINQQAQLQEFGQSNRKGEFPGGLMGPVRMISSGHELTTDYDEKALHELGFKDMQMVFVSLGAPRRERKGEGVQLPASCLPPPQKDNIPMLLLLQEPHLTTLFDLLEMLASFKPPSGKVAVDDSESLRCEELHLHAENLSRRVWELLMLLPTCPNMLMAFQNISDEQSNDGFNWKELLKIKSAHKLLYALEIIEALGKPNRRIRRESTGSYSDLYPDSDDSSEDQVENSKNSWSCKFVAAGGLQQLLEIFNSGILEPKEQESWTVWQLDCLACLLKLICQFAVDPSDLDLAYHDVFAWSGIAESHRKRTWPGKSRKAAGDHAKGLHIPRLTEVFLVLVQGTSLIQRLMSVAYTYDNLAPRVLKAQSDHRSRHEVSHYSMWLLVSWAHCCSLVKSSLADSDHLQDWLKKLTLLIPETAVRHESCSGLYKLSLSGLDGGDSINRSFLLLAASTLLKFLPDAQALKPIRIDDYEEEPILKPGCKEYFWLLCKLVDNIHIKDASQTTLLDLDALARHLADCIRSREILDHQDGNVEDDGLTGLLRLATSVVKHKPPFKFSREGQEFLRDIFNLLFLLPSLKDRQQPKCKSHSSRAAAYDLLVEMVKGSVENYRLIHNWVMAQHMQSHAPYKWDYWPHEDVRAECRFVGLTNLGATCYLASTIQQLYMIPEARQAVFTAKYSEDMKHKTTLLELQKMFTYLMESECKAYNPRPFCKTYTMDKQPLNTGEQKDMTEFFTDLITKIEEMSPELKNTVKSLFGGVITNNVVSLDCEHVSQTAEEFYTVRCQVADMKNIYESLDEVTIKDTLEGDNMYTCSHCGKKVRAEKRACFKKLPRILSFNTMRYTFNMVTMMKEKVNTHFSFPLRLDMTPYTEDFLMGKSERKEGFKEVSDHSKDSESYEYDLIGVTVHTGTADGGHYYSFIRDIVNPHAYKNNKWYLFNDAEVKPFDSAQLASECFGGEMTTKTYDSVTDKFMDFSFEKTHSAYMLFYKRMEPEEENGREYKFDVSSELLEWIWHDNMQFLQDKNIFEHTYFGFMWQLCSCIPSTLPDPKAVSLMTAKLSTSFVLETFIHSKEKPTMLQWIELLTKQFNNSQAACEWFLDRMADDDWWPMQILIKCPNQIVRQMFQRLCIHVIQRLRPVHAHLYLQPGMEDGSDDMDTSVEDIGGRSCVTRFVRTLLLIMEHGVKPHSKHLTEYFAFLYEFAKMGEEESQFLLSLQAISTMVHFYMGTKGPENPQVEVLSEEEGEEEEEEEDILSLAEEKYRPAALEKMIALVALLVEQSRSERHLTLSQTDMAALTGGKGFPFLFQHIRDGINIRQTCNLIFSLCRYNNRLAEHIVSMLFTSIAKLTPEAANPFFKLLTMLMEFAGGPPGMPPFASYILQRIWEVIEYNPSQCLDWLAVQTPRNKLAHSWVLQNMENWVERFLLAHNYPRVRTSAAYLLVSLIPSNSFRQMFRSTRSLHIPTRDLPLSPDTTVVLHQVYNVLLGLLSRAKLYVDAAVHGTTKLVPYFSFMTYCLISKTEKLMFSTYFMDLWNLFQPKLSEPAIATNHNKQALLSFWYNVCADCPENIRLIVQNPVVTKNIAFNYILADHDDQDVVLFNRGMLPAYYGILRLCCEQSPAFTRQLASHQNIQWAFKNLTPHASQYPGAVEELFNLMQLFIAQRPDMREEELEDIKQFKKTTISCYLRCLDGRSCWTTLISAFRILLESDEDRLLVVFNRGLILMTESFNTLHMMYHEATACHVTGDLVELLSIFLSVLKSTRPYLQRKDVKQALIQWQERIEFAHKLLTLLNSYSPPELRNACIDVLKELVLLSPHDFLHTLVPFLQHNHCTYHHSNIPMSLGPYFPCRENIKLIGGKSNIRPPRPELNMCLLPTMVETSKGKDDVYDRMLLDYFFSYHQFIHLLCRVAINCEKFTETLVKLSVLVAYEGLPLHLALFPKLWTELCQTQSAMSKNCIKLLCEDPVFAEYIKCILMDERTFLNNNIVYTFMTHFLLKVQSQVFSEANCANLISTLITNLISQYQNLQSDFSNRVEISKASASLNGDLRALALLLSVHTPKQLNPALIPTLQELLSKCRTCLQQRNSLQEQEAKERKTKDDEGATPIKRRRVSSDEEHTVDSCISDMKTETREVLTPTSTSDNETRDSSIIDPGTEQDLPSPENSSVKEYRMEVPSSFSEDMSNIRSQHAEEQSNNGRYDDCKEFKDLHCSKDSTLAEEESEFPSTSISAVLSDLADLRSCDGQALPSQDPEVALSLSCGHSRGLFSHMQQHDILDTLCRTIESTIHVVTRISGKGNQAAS
Outline: (§1)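 HEK293T lysate (495 µg per sample, in Tris/CHAPS/IGEPAL buffer with protease inhibitors) was exposed in triplicate for 3 h to fragment at 200 µM or to vehicle, then to Biotin-Ahx-Ub-VS at 0.5 µM final for 1 h. Labelled DUBs were enriched on NeutrAvidin, digested with LysC and trypsin, and analysed by diaPASEF LC-MS/MS. Spectronaut label-free quantities were normalised to the global median, and values are average log2 ratios of fragment over vehicle from an unpaired t-test. Only proteins with ≥2 unique peptides were used.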

[2] = molecular target: T1, USP36 (UniProt Q9P275)
T1 sequence (whole entry): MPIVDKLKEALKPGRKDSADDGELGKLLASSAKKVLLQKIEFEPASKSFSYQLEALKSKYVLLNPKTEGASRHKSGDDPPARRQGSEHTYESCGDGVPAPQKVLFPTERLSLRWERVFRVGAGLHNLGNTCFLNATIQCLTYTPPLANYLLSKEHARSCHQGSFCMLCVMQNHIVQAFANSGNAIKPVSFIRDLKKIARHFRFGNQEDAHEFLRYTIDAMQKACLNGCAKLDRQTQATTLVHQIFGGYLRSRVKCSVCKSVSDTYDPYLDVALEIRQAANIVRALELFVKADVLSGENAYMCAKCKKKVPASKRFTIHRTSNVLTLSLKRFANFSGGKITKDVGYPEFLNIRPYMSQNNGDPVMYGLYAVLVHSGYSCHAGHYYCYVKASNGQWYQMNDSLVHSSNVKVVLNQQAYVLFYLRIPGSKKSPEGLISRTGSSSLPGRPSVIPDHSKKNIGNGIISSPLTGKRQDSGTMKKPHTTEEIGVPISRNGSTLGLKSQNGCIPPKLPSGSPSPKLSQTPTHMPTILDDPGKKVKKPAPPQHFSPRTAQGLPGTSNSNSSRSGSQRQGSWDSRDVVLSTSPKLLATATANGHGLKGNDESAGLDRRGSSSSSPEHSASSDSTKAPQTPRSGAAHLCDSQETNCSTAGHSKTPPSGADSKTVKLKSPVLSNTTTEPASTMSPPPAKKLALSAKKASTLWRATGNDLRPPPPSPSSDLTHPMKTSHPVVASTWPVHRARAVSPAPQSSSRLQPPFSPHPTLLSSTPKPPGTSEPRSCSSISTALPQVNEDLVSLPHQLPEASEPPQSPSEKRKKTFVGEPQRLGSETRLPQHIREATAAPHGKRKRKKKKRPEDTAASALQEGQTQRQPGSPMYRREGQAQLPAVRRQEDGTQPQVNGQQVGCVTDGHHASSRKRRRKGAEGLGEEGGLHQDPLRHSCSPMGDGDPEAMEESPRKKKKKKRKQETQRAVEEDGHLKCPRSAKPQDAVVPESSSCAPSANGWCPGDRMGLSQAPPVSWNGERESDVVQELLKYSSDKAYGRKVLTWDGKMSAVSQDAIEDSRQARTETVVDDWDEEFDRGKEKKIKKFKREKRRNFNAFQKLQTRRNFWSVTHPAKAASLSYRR
Outline: as §1

[3] = molecular target: T2, USP38 (UniProt Q8NB14)
T2 sequence (whole entry): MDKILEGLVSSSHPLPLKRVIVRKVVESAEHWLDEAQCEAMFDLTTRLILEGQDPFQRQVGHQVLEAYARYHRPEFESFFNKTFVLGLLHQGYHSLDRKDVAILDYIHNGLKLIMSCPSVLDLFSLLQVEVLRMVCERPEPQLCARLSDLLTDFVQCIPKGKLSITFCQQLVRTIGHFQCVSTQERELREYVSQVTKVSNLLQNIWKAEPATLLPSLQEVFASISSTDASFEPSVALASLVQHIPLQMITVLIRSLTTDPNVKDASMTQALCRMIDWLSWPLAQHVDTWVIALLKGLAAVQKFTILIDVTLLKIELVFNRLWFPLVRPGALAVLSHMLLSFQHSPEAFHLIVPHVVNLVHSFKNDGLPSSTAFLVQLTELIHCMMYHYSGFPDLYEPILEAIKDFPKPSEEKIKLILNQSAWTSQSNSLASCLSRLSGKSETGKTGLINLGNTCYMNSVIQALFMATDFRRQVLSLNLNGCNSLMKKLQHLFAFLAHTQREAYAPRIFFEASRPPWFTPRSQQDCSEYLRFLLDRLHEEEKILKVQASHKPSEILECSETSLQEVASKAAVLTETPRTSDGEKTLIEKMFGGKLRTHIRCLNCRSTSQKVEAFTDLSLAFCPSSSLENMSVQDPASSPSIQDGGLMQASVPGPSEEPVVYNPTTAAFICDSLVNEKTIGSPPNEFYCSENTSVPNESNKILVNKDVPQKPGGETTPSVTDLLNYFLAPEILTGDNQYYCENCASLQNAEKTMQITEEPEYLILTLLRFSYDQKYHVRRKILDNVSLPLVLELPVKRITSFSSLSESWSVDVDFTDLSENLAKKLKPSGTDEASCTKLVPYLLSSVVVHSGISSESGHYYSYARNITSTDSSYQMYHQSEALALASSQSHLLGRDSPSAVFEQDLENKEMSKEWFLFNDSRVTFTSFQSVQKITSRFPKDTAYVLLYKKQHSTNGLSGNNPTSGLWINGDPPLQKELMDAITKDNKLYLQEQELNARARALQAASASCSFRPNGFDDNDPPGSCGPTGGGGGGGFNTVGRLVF
Outline: as §1

[4] = molecular target: T3, USP39 (UniProt Q53GS9)
T3 sequence (whole entry): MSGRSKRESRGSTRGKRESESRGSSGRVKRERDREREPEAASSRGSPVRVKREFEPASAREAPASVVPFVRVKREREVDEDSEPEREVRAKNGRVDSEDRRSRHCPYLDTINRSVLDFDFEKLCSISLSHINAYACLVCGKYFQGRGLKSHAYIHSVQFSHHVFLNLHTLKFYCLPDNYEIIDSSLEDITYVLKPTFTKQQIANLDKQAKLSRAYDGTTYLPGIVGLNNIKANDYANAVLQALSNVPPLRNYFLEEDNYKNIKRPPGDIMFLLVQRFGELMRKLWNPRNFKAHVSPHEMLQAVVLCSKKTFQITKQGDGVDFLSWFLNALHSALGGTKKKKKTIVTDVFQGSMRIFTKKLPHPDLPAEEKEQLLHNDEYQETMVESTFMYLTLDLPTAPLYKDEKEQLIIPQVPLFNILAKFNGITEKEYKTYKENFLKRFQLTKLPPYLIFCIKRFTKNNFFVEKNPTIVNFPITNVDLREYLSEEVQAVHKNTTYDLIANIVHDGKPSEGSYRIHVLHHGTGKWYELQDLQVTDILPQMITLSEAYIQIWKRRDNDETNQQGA
Outline: as §1

[5] = molecular target: T4, USP4 (UniProt Q13107)
T4 sequence (whole entry): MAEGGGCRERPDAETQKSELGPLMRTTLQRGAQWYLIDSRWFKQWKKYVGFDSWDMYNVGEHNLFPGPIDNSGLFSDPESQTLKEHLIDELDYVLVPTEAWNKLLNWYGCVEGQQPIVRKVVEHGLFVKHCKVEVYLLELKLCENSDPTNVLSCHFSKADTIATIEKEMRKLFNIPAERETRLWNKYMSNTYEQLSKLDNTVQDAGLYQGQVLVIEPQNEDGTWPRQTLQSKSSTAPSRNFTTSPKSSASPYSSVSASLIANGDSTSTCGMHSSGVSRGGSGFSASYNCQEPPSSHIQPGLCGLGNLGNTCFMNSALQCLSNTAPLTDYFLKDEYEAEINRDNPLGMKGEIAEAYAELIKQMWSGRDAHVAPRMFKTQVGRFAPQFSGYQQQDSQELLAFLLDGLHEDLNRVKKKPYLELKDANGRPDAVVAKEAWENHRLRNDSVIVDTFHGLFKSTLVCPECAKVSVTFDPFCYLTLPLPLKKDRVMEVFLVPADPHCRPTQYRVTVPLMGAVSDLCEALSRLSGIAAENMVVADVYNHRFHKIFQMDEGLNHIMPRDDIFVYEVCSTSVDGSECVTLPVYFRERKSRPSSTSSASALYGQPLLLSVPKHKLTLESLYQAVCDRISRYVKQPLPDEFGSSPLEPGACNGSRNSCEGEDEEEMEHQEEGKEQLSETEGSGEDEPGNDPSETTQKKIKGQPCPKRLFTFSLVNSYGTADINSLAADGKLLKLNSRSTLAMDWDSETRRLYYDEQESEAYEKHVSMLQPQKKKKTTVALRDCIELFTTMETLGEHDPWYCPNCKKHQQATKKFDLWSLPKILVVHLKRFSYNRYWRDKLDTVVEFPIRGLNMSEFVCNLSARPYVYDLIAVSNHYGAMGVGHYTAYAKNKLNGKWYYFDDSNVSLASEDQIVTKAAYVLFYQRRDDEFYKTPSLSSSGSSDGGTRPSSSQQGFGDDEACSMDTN
Outline: as §1

Measured: log2 ratio of Biotin-Ahx-Ub-VS probe labelling

O=C(CCl)Nc1cc(Cl)ccc1-n1cncn1
inactive: [1] -0.448 | [2] -0.325 | [3] -0.932 | [4] 0.142 | [5] -0.712
